Laboratory results from PubChem BioAssay (NCI).
This is part of a sample that, as a whole, favours compounds with a hit. Of some 83,000 tested, about 20% had one in any assay.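 Single-dose data. Exposure time 48 hours. Values below 10 considered active.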 Unmarked numbers belong to inactive results. The source made the active and inactive calls.

Legend:
Assay in all cases: NCI-60 one-dose screen, 48 h (100 = growth as untreated, 0 = no growth, -100 = all killed)
Settings in all cases: 10 µM unless noted
DU-145 prostate = test system: DU-145 prostate
K-562 leukemia = test system: K-562 leukemia
MALME-3M melanoma = test system: MALME-3M melanoma
MDA-MB-231 breast = test system: MDA-MB-231 breast
RXF 393 renal = test system: RXF 393 renal
SF-268 CNS = test system: SF-268 CNS
SF-295 CNS = test system: SF-295 CNS
SF-539 CNS = test system: SF-539 CNS
UACC-257 melanoma = test system: UACC-257 melanoma
M14 melanoma = test system: M14 melanoma

| SMILES | growth (DU-145 prostate) | growth (K-562 leukemia) | growth (MALME-3M melanoma) | growth (MDA-MB-231 breast) | growth (RXF 393 renal) | growth (SF-268 CNS) | growth (SF-295 CNS) | growth (SF-539 CNS) | growth (UACC-257 melanoma) | growth (M14 melanoma) |
| --- | --- | --- | --- | --- | --- | --- | --- | --- | --- | --- |
| Cc1cc(O)c(C2=NN(c3ccc(S(N)(=O)=O)cc3)C(c3ccc(Cl)cc3)C2)c(C)c1Cl (stereo not given) | 49.3% | 21% | 103% | 59% | 48.1% | 61.7% | 20.4% | 79% | 74.1% | 39.1% |
| COc1c(-c2cc(-c3ccc(C)o3)[nH]c(=O)n2)c(O)cc2occc12 | 78.2% | 16.8% | 69.2% | 70.8% | 56.3% | 69.8% | 77.6% | 69.9% | 78.7% | 44.7% |
| Cc1nc2ccc(Nc3nc(NCCN4CCOCC4)nc(Nc4ccc(F)cc4)n3)cc2n1Cc1ccccc1 | 59.2% | 3.04% (active) | -41.7% (active) | 33.3% | 12% | 62.1% | -36.8% (active) | 29.8% | -65.3% (active) | -38.8% (active) |
| Cc1cc(C)c2c(n1)sc1c(Nc3ccc(OCc4ccccc4)cc3)ncnc12 | 104% | 95.2% | 88.6% | 109% | 104% | 101% | 101% | 107% | 106% | 108% |
| c1ccc2c(c1)cnc1ccccc12 | 111% | 97.2% | 127% | 108% | 88.5% | 97.4% | 113% | 101% | 103% | 99.6% |
| Clc1ccc(-c2nc(Br)cn3ccnc23)cc1 | 91% | 90.2% | 103% | 69.6% | 90.4% | 81.7% | 93.4% | 81.6% | 95.8% | 94.3% |
| FC1(F)CCN(Cc2c[nH]c3cc(Cl)ccc23)C[C@H]1CCc1ccccc1 | 65% | 31.4% | 77.1% | 68.9% | 64.3% | 72.1% | 54.5% | 88.6% | 53.2% | 60% |
| CC(C)(C)CC(C)(C)NCc1cc(C(C)(C)C)cc(CNC(C)(C)CC(C)(C)C)c1O | 66.6% | 3.08% (active) | 51% | 23.3% | 76.2% | 85.2% | 57.7% | 83.8% | 75.3% | 70.1% |
| CC(=O)c1cc(C(=O)c2ccc3c(c2)Sc2ccccc2N3)c2c(C)cccn12 | 13.9% | 7.8% (active) | 62.3% | 19.7% | -7.81% (active) | 28.4% | 4.09% (active) | -28.4% (active) | 77% | 16.9% |
| COC(=O)/C=C/c1cc(OC(C)=O)c2c(c1)[C@@H](C(=O)OC)[C@H](c1ccc(OC(C)=O)c(OC(C)=O)c1)O2 | -9.78% (active) | 8.05% (active) | 48.7% | 14.1% | 37.1% | 24.2% | 23.9% | -23.9% (active) | 48.3% | 2.76% (active) |
| Cc1ccc(NC(=O)c2nc(S(C)(=O)=O)oc2-c2ccc(F)cc2)cc1Nc1ccc2ncn(C)c(=O)c2c1 | 57.8% | -22.8% (active) | 23.7% | 31% | 45% | 68.3% | 98.8% | 95.3% | 82.5% | 39.4% |
| COc1ccc(/C=C2\N=C(c3cccnc3)N(c3ccccc3)NC2=O)cc1 | 104% | 107% | 97.4% | 92.1% | 89.9% | 91.9% | 95.2% | 103% | 102% | 92.8% |
| COc1ccc([C@@H]2[C@@H](Oc3ccccc3)C(=O)N2c2cc(OC)c(OC)c(OC)c2)cc1F | 9.48% (active) | 4.73% (active) | 65.5% | 12.4% | 3.39% (active) | 25.3% | 3.68% (active) | -21.1% (active) | 57.3% | 5.14% (active) |
| COc1ccc2cc(-c3nc(C)c(C(C)=O)c(-c4ccc(C)cc4)n3)ccc2c1 | 107% | 125% | 91.2% | 81% | 81.6% | 101% | 99.6% | 89.6% | 101% | 91.1% |
| CCCOC(=O)C1c2cc3c(cc2CC(C)C1C(=O)OCCC)OCO3 (stereo not given) | 112% | 99.6% | 104% | 90% | 93.3% | 106% | 83% | 122% | 76.9% | 100% |
| CN1CCN(Cc2ccc(NC(=O)c3cccc(C#Cc4cnc(N)c5ncccc45)c3F)cc2C(F)(F)F)CC1 | -72.4% (active) | -19.7% (active) | -78.9% (active) | -74.2% (active) | -76.5% (active) | 67.2% | 85.3% | -29% (active) | -61.6% (active) | -76.4% (active) |
| O=c1cc(-c2ccc3c(c2)OCCO3)oc2cc(Cl)ccc12 | 25.6% | 35.1% | -16.3% (active) | 27.3% | 55.6% | 21.1% | 19.6% | -32.7% (active) | 52.8% | 60.6% |
| COCCOCCOCc1n(Cc2ccc3ccccc3n2)c2ccccc2[n+]1Cc1ccc2ccccc2c1 | 24.6% | 2.47% (active) | -7.52% (active) | 8.58% (active) | -19.9% (active) | 20% | -12.3% (active) | 15.8% | -8.67% (active) | -0.723% (active) |
| COc1ccc(C2CC(c3cccc(Nc4ccnc5cc(Cl)ccc45)c3)=NN2c2ccc(Cl)cc2)cc1 (stereo not given) | 79.2% | 12.8% | 74.6% | 75.5% | 105% | 55.1% | 30.7% | -31.5% (active) | 70.7% | 28.3% |
| CCOC(=O)C1=C(C)NC(SCc2nnc(-c3ccc(Cl)cc3)o2)=NC1c1ccc(Cl)cc1 (stereo not given) | 87.2% | 55.8% | 81.7% | 62.7% | 67.7% | 86% | 74.1% | 87.7% | 86.9% | 69.3% |
| COc1ccc(-c2nsc3c2NC(=O)CC3c2cccc(F)c2)cc1 (stereo not given) | 53.7% | 13.9% | 42.7% | 44.7% | 50.9% | 62% | 61.5% | 54.7% | 65.7% | 32.6% |
| COc1c(B(O)O)cccc1-c1nc2ccc3[nH]ncc3c2c2c1CCCC2 | 11.1% | 38.5% | 82.6% | 25.2% | -15.8% (active) | 23.2% | 34.8% | 0.769% (active) | 34% | 58.1% |
| CC(C)c1[nH]ncc1-c1nc2ccc3[nH]ncc3c2c2c1CCCC2 | 33.9% | 42% | 52.6% | 35.6% | -8.2% (active) | 36.7% | 43.1% | 23% | 44% | 37.1% |
| COc1ccc2[nH]cc(/C=C3\C(=O)Nc4ccccc43)c2c1 | 47.1% | 3.31% (active) | 57.5% | 38.9% | 33.3% | 62.5% | 45.5% | 25.8% | 28.2% | 11% |
| COc1ccc(/C=C2\Cc3c(Br)cccc3C2=O)c(OC)c1 | 87.4% | 64% | 60.2% | 58% | 80.9% | 73.6% | 67.5% | 73.4% | 98.2% | 47% |
| CCC(C)C1NC(=O)c2nc(oc2-c2ccccc2)-c2csc(n2)-c2csc(n2)-c2nc(oc2C)-c2coc(n2)CNC(=O)C(C(C)CC)NC1=O (stereo not given) | -90.6% (active) | -66.3% (active) | -84.9% (active) | -74.4% (active) | -72.5% (active) | -66.9% (active) | -78.9% (active) | -80.5% (active) | -66.2% (active) | -85.2% (active) |
| Nc1nc2c(c3ncccc13)C(c1ccccc1)Cc1ncccc1-2 (stereo not given) | 103% | 27.1% | 76.1% | 65.9% | 99.3% | 86.4% | 67.4% | 78.1% | 93.1% | 44.8% |
